Source: PubChem
DT40 TDP1 no CPT – qHTS for Inhibitors of human tyrosyl-DNA phosphodiesterase 1 (TDP1): qHTS in cells in absence of CPT. DT40 Tdp1-/- hTDP1 cells, no CPT, ATP luminescence, 48 h. Potency, µM (series often up to 46.2 µM), usual class: inhibitors. 15% of 420,000 active. AID 686978, 2013; note: nearly all actives have a fitted effect of over 55% in size
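Seeded 400 DT40-hTDP1 cells/well (vehicle DMSO, no 20 nM CPT); pinned compounds; ≥48 hr at 37 °C; CellTiter-Glo luminescence as viability measure.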
BCR signal inh – qHTS Assay to Find Inhibitors of Chronic Active B-Cell Receptor Signaling; ABC-DLBCL IkBa-CBG/CBR reporter, luminescence ratio, 4 h; Potency, µM (top dose mostly 46.1 µM), hits mostly inhibitors; 0.05% of 340,000 active; active = well fitted inhibition curve with a large enough effect in the signal ratio, with a control signal flat, not every such curve was filed as active; inconclusive = small, poorly fitted or top-dose-only effect, or effect the other way, or a change in a side signal; the % refers to the signal ratio
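TMD8 human ABC-DLBCL cells with doxycycline-inducible IκBα–green luciferase fusion and unfused red luciferase, in 0.5% FBS medium; compounds up to 46 uM, 4 h at 37C. Green/red luminescence ratio, filter-overlap corrected, fitted to concentration-response curves.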
IL1B secr inh – qHTS for Inhibitors of Inflammasome Signaling: IL-1-beta AlphaLISA Primary Screen; THP-1 LPS/ATP IL-1B secretion, AlphaLISA, 16 h; hits give low values; activity change, % at 57.5 µM; AID 743279, 2014; 4.7% of 360,000 active; in the data active = activity change below about -50%; inconclusive = mostly about -30% to -49%
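Secreted IL-1B measured by AlphaLISA bead assay after 16 h compound exposure of THP-1 cells; compounds (final up to 57.5 uM) added 1 h before LPS (250 ng/mL) and ATP (1.25 mM) stimulation; lower signal means less secretion.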
SW480 rereplic – A quantitative high throughput screen for small molecules that induce DNA re-replication in SW480 colon adenocarcinoma cells | SW480 DNA re-replication, Hoechst DNA content imaging, 48 h | Potency, µM (titrated, usually from 46.1 µM), most hits filed as activators | 1.8% of 340,000 active | AID 624297, 2012; note: nearly all actives have a fitted effect of over 55% in size
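Treated cells incubate 48 hr (37 C, 5% CO2), are stained 40 min with Hoechst, and nuclear fluorescence is enumerated; a rise in nuclei with high DNA signal marks re-replication.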
TDP1 cell CPT – qHTS for Inhibitors of human tyrosyl-DNA phosphodiesterase 1 (TDP1): qHTS in cells in presence of CPT | chicken DT40 Tdp1-/-;hTDP1 cells + 20 nM CPT, ATP luminescence, 48 h | Potency, µM (doses to about 46.2 µM), usual class: inhibitors | 12% of 420,000 active | AID 686979, 2013; note: nearly all actives have a fitted effect of over 55% in size
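Chicken DT40 Tdp1-/- cells complemented with human TDP1, 400 cells/well, exposed to compounds plus 20 nM camptothecin for at least 48 h at 37 C; viability read as ATP content by CellTiter-Glo luminescence.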
MCF10A rereplic – A quantitative high throughput screen for small molecules that induce DNA re-replication in MCF 10a normal breast cells. MCF 10A DNA re-replication, Hoechst nuclear intensity, 48 h. 2.9% of 350,000 active. Potency, µM (series often up to 46.1 µM), most hits filed as activators. AID 624296, 2012; note: nearly all actives have a fitted effect of over 50% in size
Each line names hits and unclear results; the compound was inactive in the other large screens; ! = not active in a repeat. Shown are actives, neighbours in structure and some others; about 19% of the full set was active somewhere. Unless noted, calls come from the whole dose curve; as a rule, active = well fitted curve in the direction sought with a large enough effect; inconclusive = small, poorly fitted or top-dose-only effect, or another doubt; inactive = no such curve, though single readings can be large; an effect the other way counts as inactive or inconclusive.

Cc1ccc2cccc(NS(=O)(=O)c3ccccc3)c2n1	DT40 TDP1 no CPT 21µM, BCR signal inh inconclusive, SW480 rereplic inconclusive, TDP1 cell CPT inconclusive, MCF10A rereplic 3.3µM
CCOC(=O)Nc1ccc2c(c1)N(C(=O)OCCN(C)C)c1ccccc1CC2	DT40 TDP1 no CPT inconclusive, TDP1 cell CPT 18µM
CCC(C)(C)n1nnnc1C(c1cc2cc(C)cc(C)c2[nH]c1=O)N1CCCC1 (configuration not stated)	DT40 TDP1 no CPT inconclusive, IL1B secr inh -51, TDP1 cell CPT inconclusive, MCF10A rereplic inconclusive
COc1cccc(CN(C)C(=O)c2cccc(S(=O)(=O)N3CCN(c4ccccc4)CC3)c2)c1OC	DT40 TDP1 no CPT 8.2µM, TDP1 cell CPT 18.4µM (no result: BCR signal inh)
CCOC(=O)c1c(CSCc2ccccc2)oc2ccc(O)c(CN(C)C)c12	DT40 TDP1 no CPT 16µM, BCR signal inh inconclusive, IL1B secr inh -82, SW480 rereplic inconclusive, TDP1 cell CPT 15µM
CCCCOc1ccc(C(O)(CCC)CCN2CCOCC2)cc1 (configuration not stated)	DT40 TDP1 no CPT 16.4µM, SW480 rereplic inconclusive, TDP1 cell CPT 20.6µM, MCF10A rereplic inconclusive
O=C1[C@@H](Oc2ccccc2)[C@@H](c2cccnc2)N1c1ccccc1	DT40 TDP1 no CPT 18µM, SW480 rereplic inconclusive, TDP1 cell CPT 21µM, MCF10A rereplic inconclusive
C#CCN(C)CC/C=C1\c2ccccc2CSc2ccccc21	DT40 TDP1 no CPT inconclusive, BCR signal inh inconclusive, SW480 rereplic 16µM, MCF10A rereplic inconclusive
COc1cccc(CNC(=O)c2cccc(N3CCCS3(=O)=O)c2)c1	none (no result: BCR signal inh, IL1B secr inh, SW480 rereplic, MCF10A rereplic)
OCc1ccccc1O	none (no result: BCR signal inh, IL1B secr inh)
CC1(C(=O)O)CCCN1C(=O)c1cccc(OC(F)(F)F)c1 (configuration not stated)	none (no result: BCR signal inh, SW480 rereplic, MCF10A rereplic)
Cc1cccc(NC(=O)c2sc3nc(N4CCOCC4)c4c(c3c2N)CC(C)(C)OC4)c1	DT40 TDP1 no CPT 7.3µM, TDP1 cell CPT inconclusive (no result: BCR signal inh, IL1B secr inh, SW480 rereplic, MCF10A rereplic)
O=C(NCCC1=CCCCC1)C1CCN(S(=O)(=O)N2CCCC2)CC1	DT40 TDP1 no CPT inconclusive, TDP1 cell CPT inconclusive
COc1cccc(C(=O)NCC(c2ccc(N(C)C)cc2)N2CCc3ccccc32)c1 (configuration not stated)	DT40 TDP1 no CPT inconclusive, TDP1 cell CPT 8.2µM (no result: BCR signal inh, IL1B secr inh, SW480 rereplic, MCF10A rereplic)
Nc1[nH]n2c(=O)cc(-c3ccccc3)nc2c1N=Nc1ccc(S(N)(=O)=O)cc1	none
COc1ccc(C(CNC(=O)c2cccc(S(=O)(=O)NCc3ccccc3)c2)N2CCOCC2)cc1 (configuration not stated)	DT40 TDP1 no CPT 21µM, TDP1 cell CPT inconclusive
CCOc1ccc(/C=C/C(=O)CCC(=O)O)cc1	none
CCN(CC)CCc1nc(-c2ccccc2)no1	DT40 TDP1 no CPT 4.1µM!, TDP1 cell CPT 6.5µM!
CC(C)N(Cc1nnc(-c2ccc(Cl)cc2)o1)C(=O)c1cc2ccccc2o1	DT40 TDP1 no CPT inconclusive, BCR signal inh inconclusive
COc1cc2c(c(OC)c1OC)C(c1ccccc1C)CC(=O)O2 (configuration not stated)	SW480 rereplic inconclusive
CC(C)(C)c1ccc(/C=C/C(=O)Nc2ccc(S(N)(=O)=O)cc2)cc1	DT40 TDP1 no CPT 8.2µM, TDP1 cell CPT 6.5µM (no result: BCR signal inh, IL1B secr inh, SW480 rereplic, MCF10A rereplic)
CC(C)(C)NC(=O)CN(C(=O)c1snc(C(=O)NC2CCCCC2)c1N)c1ccccc1F	DT40 TDP1 no CPT 21µM, IL1B secr inh inconclusive, SW480 rereplic inconclusive, TDP1 cell CPT inconclusive, MCF10A rereplic inconclusive
Cc1cccc(-c2cc(C(=O)N3CCCc4ccccc43)c3ccccc3n2)c1	DT40 TDP1 no CPT inconclusive, TDP1 cell CPT 23.1µM
C/C(=N\NC(=O)c1ccc([N+](=O)[O-])c(C)c1)c1ccccc1Cl	DT40 TDP1 no CPT 20.6µM, IL1B secr inh -70.1, TDP1 cell CPT inconclusive
CC(C)C[C@@H](CN1CCC[C@H]1CN1C(=O)C(=O)NC[C@@H]1Cc1ccccc1)N1C[C@H](Cc2ccc(O)cc2)N(CC2CCCCC2)C(=O)C1=O	DT40 TDP1 no CPT inconclusive, TDP1 cell CPT inconclusive (no result: BCR signal inh, SW480 rereplic, MCF10A rereplic)
O=S(=O)(NCCc1csc(-c2ccc(C(F)(F)F)cc2)n1)c1ccc2c(c1)OCCO2	DT40 TDP1 no CPT 15µM, TDP1 cell CPT 18µM
CCCCCCC(=O)N(O)C1CC(=O)N(c2ccc(C)cc2)C1=O (configuration not stated)	DT40 TDP1 no CPT 5.8µM, BCR signal inh inconclusive, SW480 rereplic inconclusive, TDP1 cell CPT 2.9µM, MCF10A rereplic inconclusive
Cc1nc(C)c(C(=O)NNS(=O)(=O)c2ccc3ccccc3c2)s1	DT40 TDP1 no CPT 23µM, TDP1 cell CPT inconclusive
O=C(O)c1ccccc1CC(CCc1ccccc1)C(=O)O (configuration not stated)	none (no result: BCR signal inh)
Cc1ccc(OCC(=O)Nc2ccc([N+](=O)[O-])cc2)cc1	BCR signal inh inconclusive
CCCC1(CCC)NC(=O)N(CC(=O)N2CCc3ccccc32)C1=O	none
Cn1ncc(Cl)c1C(=O)N1CCN(S(=O)(=O)c2ccc(Cl)s2)CC1	none
Cc1ccc(N2C(=S)NC3c4cc(Cl)ccc4OC2(C)C3C(=O)N(C)C)cc1 (configuration not stated)	none
COc1ccc(NCc2nc3ccccc3n2CCOc2ccccc2)cc1	DT40 TDP1 no CPT inconclusive, BCR signal inh inconclusive, IL1B secr inh -114.3, TDP1 cell CPT inconclusive, MCF10A rereplic inconclusive
COc1ccc(S(=O)(=O)Nc2cc(C(=O)NC(C)C)ccc2N2CCOCC2)cc1	BCR signal inh inconclusive, TDP1 cell CPT inconclusive
CCC(C(=O)N1CCCC1)n1nc(C)c2c(C)n(-c3ccccc3)nc2c1=O (configuration not stated)	SW480 rereplic 21µM
CCOC(=O)C1CCCN(CC(=O)Nc2c(C(=O)OC)[nH]c3ccccc23)C1 (configuration not stated)	DT40 TDP1 no CPT inconclusive, BCR signal inh inconclusive
CC(=O)N1c2ccccc2N=C(c2ccc3c(c2)OCO3)C1C(=O)NCc1ccccc1 (configuration not stated)	DT40 TDP1 no CPT inconclusive, TDP1 cell CPT inconclusive (no result: BCR signal inh, SW480 rereplic, MCF10A rereplic)
CCCC(C(=O)N(C)CC(=O)Nc1ccc(N2CCOCC2)cc1)c1ccccc1 (configuration not stated)	none
Cc1ccc(NS(=O)(=O)c2ccc3c(c2)n(C)c(=O)n3C)cc1	TDP1 cell CPT inconclusive
Cc1sc(NC(=O)c2ccco2)c(C(c2cccnc2)N2CCN(C)CC2)c1C (configuration not stated)	DT40 TDP1 no CPT 12µM, BCR signal inh inconclusive, TDP1 cell CPT 21µM, MCF10A rereplic inconclusive
COCCCNC(=O)Cn1cc(C(C)=O)c2ccccc21	none
CC(C)(C)OC(=O)N1CCC(C(=O)N[C@@H](Cc2ccccc2)C(=O)O)(c2ccccc2)CC1	SW480 rereplic 0.46µM!, MCF10A rereplic inconclusive
Cc1ccc(CSCC(=O)N(C)CC(=O)Nc2ccccc2C(F)(F)F)cc1	DT40 TDP1 no CPT inconclusive
CN(c1ccccc1)S(=O)(=O)c1cccc(NC(=O)CCNC(=O)c2ccccc2)c1	DT40 TDP1 no CPT 16.4µM, TDP1 cell CPT 18.4µM
Cc1cc(C)nc(SCC(=O)Nc2sc3c(c2C#N)CCC(C)C3)n1 (configuration not stated)	DT40 TDP1 no CPT 15µM, TDP1 cell CPT 21µM (no result: BCR signal inh)
CCOc1ccc(NC(=O)COC(=O)C23CC4CC(CC(C4)C2)C3)c([N+](=O)[O-])c1	DT40 TDP1 no CPT inconclusive, SW480 rereplic inconclusive, TDP1 cell CPT 18.4µM
